# BAZ2B inh: blocks human BAZ2B; Q9UIF8; AlphaScreen BAZ2B-H3K14Ac peptide displacement; Potency, µM (top dose mostly 114 µM), inactives show top-dose activity change, negative = inhibition, actives largely listed as inhibitors; hit rate 4.4% among 360,000; AID 504333; note: potency is the fitted concentration of half-maximal effect; % is set by controls: 0 for no effect and ±100 for the full control effect; nearly all actives have a fitted effect of over 60% in size
#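 Complex of BAZ2B and biotin-H3K14Ac (50 nM apiece) forms over 30 min at RT, then faces library compounds up to 110 uM for another 30 min; AlphaScreen beads added, 20 min dark incubation, luminescence read.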
# Six1-Eya2 blk: inhibitors of human Six1/Eya2 interaction | activity change, % (concentration not given with the values) | Q15475+O00167 | AID 651725 | hit rate 0.56% among 360,000 | AlphaScreen GST-Six1/His-Eya2 binding, biochemical; stronger effect = lower value; in the data active = activity change below about -65%; inconclusive = mostly about -30% to -63%; note: % is set by controls: 0 for no effect and ±100 for the full control effect
#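 Homogeneous AlphaScreen proximity assay pairing GST-Six1 with His-tagged Eya2 (added as 5X mix: 250 nM and 500 nM) in 50 mM Tris pH 8.0, 300 mM NaCl, 1 mM TCEP. Glutathione donor and nickel acceptor beads; 1 h, 37 °C, dark.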
# JMJD2A Tudor inh: blocks the human JMJD2A Tudor domain; O75164; AlphaScreen JMJD2A-Tudor / H3K4me3 peptide binding; Potency, µM (titrated, usually from 114 µM), without a hit: at the top dose activity change, negative = inhibition, most hits filed as inhibitors; hit rate 4.4% among 390,000; AID 504339; note: potency is the fitted concentration of half-maximal effect; % is set by controls: 0 for no effect and ±100 for the full control effect; nearly all actives have a fitted effect of over 50% in size
# HP1b binding inh: blocks HP1-beta chromodomain binding to methylated histone tails; P83916; AlphaScreen HP1-beta / biotin-H3K9me3 peptide binding; Potency, µM (highest dose often 114 µM), for the others: top-dose activity change, negative = inhibition, hits mostly inhibitors; hit rate 0.56% among 390,000; note: potency is the fitted concentration of half-maximal effect; nearly all actives have a fitted effect of over 70% in size
# Target sequence (P83916 whole entry, looked up): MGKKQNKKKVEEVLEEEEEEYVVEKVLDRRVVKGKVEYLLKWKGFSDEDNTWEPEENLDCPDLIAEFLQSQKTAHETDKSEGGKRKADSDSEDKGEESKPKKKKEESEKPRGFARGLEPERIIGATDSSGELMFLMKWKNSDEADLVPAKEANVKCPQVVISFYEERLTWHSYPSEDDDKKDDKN
#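 Compound inhibition of the preformed complex between 50 nM HP1-beta and 50 nM biotinylated H3K9me3 peptide was read by AlphaScreen. Buffer was PBS pH 7.4 with 0.01% Tween-20. Incubations ran 30 min at room temperature, with 10 ug/mL donor/acceptor beads.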
# TDP1 block: TDP1 (human) enzyme inhibition. AID 485290. Q9NUW8. Potency, µM (highest dose often 130 µM), inactives show top-dose activity change, negative = inhibition, usual class: inhibitors. hit rate 0.28% among 350,000. recombinant TDP1, AlphaScreen DNA substrate cleavage; note: potency is the fitted concentration of half-maximal effect; % is set by controls: 0 for no effect and ±100 for the full control effect; nearly all actives have a fitted effect of over 40% in size
#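 Enzyme-compound mixtures sat 15 min at room temperature, followed by a 5 min reaction with 15 nM final substrate and 10 min with AlphaScreen beads. Recombinant human Tdp1 was used at 1 nM final.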
# CtBP-E1A blk: inhibitors of CtBP/E1A interaction | hit rate 0.49% among 340,000 | AlphaScreen GST-E1A/His-CtBP binding, 1536-well; stronger effect = lower value | activity change, % (no concentration beside the values); in the data active = activity change below about -65%; inconclusive = mostly about -30% to -63%; note: % is set by controls: 0 for no effect and ±100 for the full control effect
#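 Protein mix (5X: 125 nM each GST-E1A, His-CtBP) was incubated with pinned compound 2 h at 37 deg C in dark, in 50 mM Tris pH 8.0 buffer with 300 mM NaCl. Glutathione donor and nickel acceptor beads followed; AlphaScreen signal read after 1 h.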
# Active calls of the source: *; ? = inconclusive; · = no result shown; [ ] = another dose, or the depositor's remark. Compounds with a hit are over-represented: about 5.3% of the library has one in this group of screens. Unless noted, calls come from the whole dose curve; as a rule, active = well fitted inhibition curve with a large enough effect; inconclusive = small, poorly fitted or top-dose-only effect; inactive = no such curve, though single readings can be large or run the other way.
SMILES,BAZ2B inh,Six1-Eya2 blk,JMJD2A Tudor inh,HP1b binding inh,TDP1 block,CtBP-E1A blk
NC(=O)C1CCCN(CC(O)COCc2ccc(Cl)cc2)C1 (stereo not drawn),50µM*,-3,18µM*,-32%,·,·
CCCc1cc(=O)[nH]c(SCc2cc(=O)oc3cc(C)c(C(C)C)cc23)n1,-4%,11,-20%,28%,0%,9
Cc1cc(OCC(=O)Nc2ccncc2)ccc1Cl,?,-3,-17%,45%,1%,-2
O=c1[nH][nH]c2cc(=O)n(-c3cccc(C(F)(F)F)c3)nc12,?,-14,-28%,5%,9%,-3
Cc1[nH]n(-c2ccc(Br)cc2)c(=O)c1/C=N/NC(=O)c1ccccc1,32µM*,-11,79µM*,38%,9%,·
CN(C)c1ccc(C(CNC(=O)c2ccc(C#N)cc2)c2c[nH]c3ccccc23)cc1 (stereo not drawn),20µM*,?,40µM*,?,10%,2
CCCn1cc2c(c1-c1ccc(C)cc1)c(=O)n(C)c(=O)n2C,?,-8,-22%,22%,4%,0
COc1cc(/C=N/N=C(/C(=O)c2ccccc2)c2ccccc2)cc(OC)c1O,?,-17,45µM*,?,8%,4
COc1cccc(CNC(=O)CSc2cc(C)[nH]c(=O)n2)c1,-4%,·,-12%,9%,8%,·
COc1ccc(N2CCN(C(=O)c3ccc(CSc4ccccc4)cc3)CC2)cc1,45µM*,0,?,?,0%,4
Cc1cc(/C=C2\SC(=O)N(CC(=O)Nc3ccccc3F)C2=O)c(C)n1C,?,10,-4%,27%,-3%,0
CCOc1ccc(S(=O)(=O)N2CCN(Cc3ccc4c(c3)OCO4)CC2)cc1OCC,-28%,-9,-23%,22%,·,-10
Cc1ccc(CNC(=O)CSCc2ccccc2C)cc1,17%,·,4%,51%,7%,·
CC1CCCN(CCOCCOc2ccc(Cl)cc2Br)C1 (stereo not drawn),?,18,2µM*,?,4%,32
Cc1cc([N+](=O)[O-])nn1Cc1ccc(C(=O)N/N=C/c2ccc(F)cc2)cc1,-7%,0,5%,31%,4%,-6
COc1ccc(CSCCc2n[nH]c(=S)n2-c2ccccc2)cc1,?,1,50µM*,-3%,-3%,-16
O=C(Nc1ccc(-c2cn3cccnc3n2)cc1)c1cc(Br)ccc1Cl,-16%,·,-12%,43%,1%,·
C(=N\N1CCN(C(c2ccccc2)c2ccccc2)CC1)/c1ccc2c(c1)OCO2,?,0,22µM*,?,8%,4
Cc1ccc2nc(NC(=O)C3CCN(S(=O)(=O)c4cc([N+](=O)[O-])ccc4Cl)CC3)sc2c1,35µM*,-18,40µM*,?,-5%,?
COc1ccc(S(=O)(=O)N2Cc3ccccc3CC2C(=O)Nc2cc(Cl)ccc2Cl)cc1 (stereo not drawn),-7%,·,-4%,25%,-1%,·
S=c1[nH]nc(-c2cccnc2)n1/N=C/c1cccs1,0%,-2,3.5µM*,15%,6%,1
CN1CCN(C(=O)C2CCCN(S(=O)(=O)c3ccc(F)cc3)C2)CC1 (stereo not drawn),32µM*,2,5.6µM*,?,6%,7
CC(C)c1nn2c(=O)cc(COC(=O)c3cccc(NC(=O)c4cccs4)c3)nc2s1,-28%,·,-13%,31%,4%,·
O=C(Nc1ccc2c(c1)OCO2)c1cc2ncc(Br)cn2n1,50µM*,-12,?,?,-10%,-1
COc1ccc2c(c1)-c1nc(/N=C/c3cccc(OC)c3O)sc1CC2,50µM*,-10,?,?,-1%,5
C#CCOCCOCCOCCNc1nc(N2CCN(C(=O)[C@H](CCCCN)n3cc(C(N)CO)nn3)CC2)nc(N2CCN(C(=O)[C@H](CCC(=O)O)n3cc(C(N)[C@H](C)CC)nn3)CC2)n1 (stereo partly drawn),40µM*,·,·,·,0%,·
O=C(O)C1CC(=O)N(c2ccc3c(c2)OCCO3)C1 (stereo not drawn),?,-16,3.2µM*,?,3%,11
